A selection: hits, their analogues and other compounds. The true share with any hit is near 19%.
SARS PLP yeast: qHTS of Yeast-based Assay for SARS-CoV PLP | S. cerevisiae expressing SARS-CoV PLpro, growth rescue | Potency, µM (series often up to 32.9 µM), hits mostly activators | 0.19% of 330,000 active | AID 485353, 2010; calls by dose curve; also: nearly all actives have a fitted effect of over 55% in size
Cycloheximide cs: Cycloheximide Counterscreen for Small Molecule Inhibitors of Shiga Toxin; cell reporter, cycloheximide protein synthesis inhibition counterscreen; max response, %; 12% of 300,000 active; AID 2314, 2010; in the data active = max response mostly above about 13%, no sharp cut-off; inactive = mostly below about 14%; also: read at 38.3 µM for the half of the compounds with a filed dose
Shiga toxin inh: A qHTS for Small Molecule Inhibitors of Shiga Toxin | Vero cells, Shiga toxin protein synthesis inhibition reporter | inhibition, % at 38.7 µM | 9.2% of 290,000 active; in the data active = inhibition mostly above about 28%, no sharp cut-off; inactive = mostly below about 43%
Pf growth 48h: Primary qHTS for delayed death inhibitors of the malarial parasite plastid, 48 hour incubation; P. falciparum luciferase growth in erythrocytes, 48 h; Potency, µM (series often up to 28.7 µM), usual class: inhibitors; 5.9% of 310,000 active
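Compounds are pin-transferred into medium, infected erythrocytes (2% hematocrit, 0.1% parasitemia final) are added, and plates sit one parasite generation at 37 C in 5% CO2. Detection reagent is then added and luminescence measured.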
Pf growth 96h: Primary qHTS for delayed death inhibitors of the malarial parasite plastid, 96 hour incubation. P. falciparum luciferase reporter growth, 96 h. Potency, µM (doses to about 28.7 µM), hits mostly inhibitors. 6.9% of 320,000 active
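Compounds incubated with erythrocytes infected by luciferase-expressing P. falciparum (2% hematocrit, 0.05% parasitemia final) for 96 hours, 37 C in 5% CO2. Growth inhibition scored as decreased luciferase luminescence.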
AMA1-RON2 inh: qHTS for Inhibitors of AMA1-RON; Towards Development of Antimalarial Drug Lead: Primary Screen. Plasmodium falciparum AMA1 (3D7) - RON2 peptide interaction. AlphaScreen AMA1-biotinylated RON2 peptide binding. Potency, µM (titrated, usually from 58.2 µM), actives largely listed as inhibitors. 0.2% of 360,000 active. AID 720542, 2013; also: nearly all actives have a fitted effect of over 45% in size
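AMA1 (3D7) with his tag at 25 nM final met compounds first, then biotinylated RON2 peptide at 25 nM; detection used donor plus acceptor beads, 10 µg/mL apiece, read by AlphaScreen after 30 min at room temperature.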
A number is an active result; – = inactive; ? = inconclusive; · = not tested or not shown. Unless noted, calls follow the shape of the dose curve; as a rule, active = well fitted curve in the direction sought with a large enough effect; inconclusive = small, poorly fitted or top-dose-only effect, or another doubt; inactive = no such curve, though single readings can be large; an effect the other way counts as inactive or inconclusive.

SMILES	SARS PLP yeast	Cycloheximide cs	Shiga toxin inh	Pf growth 48h	Pf growth 96h	AMA1-RON2 inh
COc1cc(-c2nc(-c3ccc4c(c3)-c3ccccc3S4(=O)=O)c(-c3ccccc3)[nH]2)cc(OC)c1O	–	21.6	–	·	·	–
Cc1c(C)c2c(OCC(=O)N3CCC(C(=O)O)CC3)cc3c(c2oc1=O)CCC(C)(C)O3	–	–	–	?	5.22µM	–
CCOC(=O)c1ccc(NC(=O)N2CCN(c3cccc(OC)c3)CC2)cc1	–	–	–	?	–	–
CCOc1ccccc1NC(=O)c1cc(-c2ccccn2)nc2ccccc12	–	·	·	15µM	?	–
C#CCOCCOCCOCCNc1nc(N2CCOCC2)nc(N2CCN(C(=O)[C@H]([C@@H](C)CC)n3cc(CCCCN)nn3)CC2)n1	–	–	–	?	8.28µM	–
CC(C)(C)c1ccc(-c2cc(C(=O)NNC(=O)Nc3ccccc3)c3ccccc3n2)cc1	–	22.4	–	·	4.65µM	–
COc1cccc2cc(C(=O)NCCC3=CCCCC3)c(=O)oc12	–	–	–	–	?	–
Cc1cc(=O)[nH]c(SCCCOc2ccccc2Cl)n1	?	–	–	·	?	–
Cc1oc(-c2cc(F)ccc2F)nc1CN(C)Cc1ccc2nccnc2c1	–	–	–	?	2.9µM	–
CCCCN(C)C(=O)c1cccc(OC2CCN(CC(C)(C)C)CC2)c1	–	–	–	?	13.1µM	–
CC1CCC2(CC1)NC(=O)N(CC(=O)N1CCN(c3ccccc3)CC1)C2=O (centres undefined)	–	·	·	–	?	–
COc1ccc(NC(=O)COC(=O)C2CC2)cc1S(=O)(=O)N1CCCCC1	–	·	·	13.1µM	?	–
O=C(Nc1nnc(S(=O)(=O)N2CCOCC2)s1)c1cccc(F)c1	–	20	31	–	–	–
Cc1ccccc1NC(=O)NC1(C(=O)N2CCC(O)CC2)CCCCC1	–	–	–	–	–	–
O=C(OCc1cn([C@@H]2CN(Cc3cccs3)[C@@H](c3ccccc3)C[C@H]2O)nn1)c1ccccc1	·	·	·	·	·	–
COc1ccc(NC(=O)C(c2ccc(C#N)cc2)n2c(=O)c(-c3cc4ccccc4[nH]3)nc3ccccc32)cc1 (centres undefined)	·	·	·	·	·	–
c1ccc(SC23CCCCN(CCC2)[C@]32CO2)cc1 (some centres undefined)	·	·	·	·	·	–
O=c1cc(CS(=O)(=O)c2ccccc2)nc(-c2ccncc2)[nH]1	–	–	–	12µM	?	–
CCC1COC(c2cccn2Cc2ccc(Cl)cc2)=N1 (centres undefined)	–	–	–	–	?	?
COc1ccc(CN2C[C@@H](CO)O[C@@H](n3cnc4c(NCc5ccc(F)cc5)ncnc43)C2)cc1	·	·	·	·	·	–
COc1ccnc(Oc2ccc(F)cc2)c1C#N	–	–	–	–	–	–
Cc1ccc(S(=O)(=O)N2CCOCC2)cc1NC(=O)COc1ccc2c(C)cc(=O)oc2c1	–	–	–	?	9.3µM	–
CC(Oc1ccc(Cl)cc1)C(=O)Nc1cccc(S(=O)(=O)N2CCOCC2)c1 (centres undefined)	–	·	·	?	10µM	–
Cc1ccc2cc(C(c3nnnn3Cc3ccccc3)N3CCc4ccccc43)c(=O)[nH]c2c1C (centres undefined)	–	–	–	10.4µM	·	–
CC(C)=CCc1c(O)cc2oc3c(CC=C(C)C)c(O)c(O)c(CC=C(C)C)c3c(=O)c2c1O	–	–	–	13µM	–	–
COc1cc(OC)c(C(=O)NCC2CCCO2)cc1OC (centres undefined)	–	–	–	–	–	–
CO[C@H]1/C=C/O[C@@]2(C)Oc3c(C)c(O)c4c(O)c(c(C=NN5CCN(C)CC5)c(O)c4c3C2=O)NC(=O)/C(C)=C\C=C\[C@H](C)[C@H](O)[C@@H](C)[C@@H](O)[C@@H](C)[C@H](OC(C)=O)[C@@H]1C	–	·	·	1.2µM	?	–
CCOc1ccc(CN2CCN(Cc3cc4c(cc3Cl)OCO4)CC2CCO)cc1 (centres undefined)	–	–	–	?	?	–
COc1ccc(C(=O)NCCCCc2ccccc2)cc1	·	·	·	·	·	–

Source: PubChem BioAssay
